Reference: the supplement of paper PMC3334620
Over roughly 33,000 sequences, “E-score (-0.5 to 0.5)” has its median near -0.012; the highest 2% begin near 0.27. This is one part of a sample in which the highest values are shown more often than they occur.

Each sequence was assayed against T1, Vhr1 (UniProt P40522) (assay: PBM E-score (8-mer binding enrichment) (E-score (-0.5 to 0.5)); higher = stronger / more preferred TF binding). Conditions: protein concentration: 200 nM; construct: GST-full length.
T1 sequence: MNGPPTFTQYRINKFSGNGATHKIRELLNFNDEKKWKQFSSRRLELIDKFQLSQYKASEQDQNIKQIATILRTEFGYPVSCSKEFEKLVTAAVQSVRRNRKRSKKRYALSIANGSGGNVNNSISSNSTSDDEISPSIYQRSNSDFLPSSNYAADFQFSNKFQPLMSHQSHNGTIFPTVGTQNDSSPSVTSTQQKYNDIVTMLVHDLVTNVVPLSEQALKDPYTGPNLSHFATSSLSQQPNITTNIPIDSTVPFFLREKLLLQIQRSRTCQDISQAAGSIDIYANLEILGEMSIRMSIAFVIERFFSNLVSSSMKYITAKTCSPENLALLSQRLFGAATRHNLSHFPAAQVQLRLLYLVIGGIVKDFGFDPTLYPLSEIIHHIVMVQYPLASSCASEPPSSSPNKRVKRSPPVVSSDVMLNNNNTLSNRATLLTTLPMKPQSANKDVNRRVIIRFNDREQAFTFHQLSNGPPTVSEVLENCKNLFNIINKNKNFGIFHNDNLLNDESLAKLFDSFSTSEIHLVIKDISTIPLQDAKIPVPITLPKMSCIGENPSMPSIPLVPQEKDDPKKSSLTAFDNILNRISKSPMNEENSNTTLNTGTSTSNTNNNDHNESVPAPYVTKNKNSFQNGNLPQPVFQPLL
Method: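 Universal 'all 10-mer' protein binding microarrays (Agilent AMADID 015681) probed with GST-tagged S. cerevisiae TFs (full-length or DBD) made by in vitro transcription/translation (PURExpress), about 100-200 nM. Bound TF was detected with fluorescent anti-GST. Each ungapped 8-mer (which stands for itself and its reverse complement) is scored by the PBM enrichment score (E-score), a modified Wilcoxon-Mann-Whitney statistic from -0.5 to +0.5, computed with the Universal PBM Analysis Suite. Scale: above 0.35 generally sequence-specific binding.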

Sequence | PBM E-score
ACCGCGCT | 0.0474
GGTGGGGA | 0.378
CCGAATCG | 0.101
ATGTATCA | 0.267
ACCTGGAC | 0.0512
ATTCATGG | 0.21
CAGGGTCA | 0.00801
CTACCTGC | -0.0175
ACATAGAT | -0.0848
AATGAGAC | -0.113
AATCACCG | 0.266
ACACGACC | 0.109
GACGAGAC | -0.0155
CAAGACTC | 0.295
CAACAACA | 0.234
CCTTCGCC | -0.031
ATGATTGG | 0.178
AGACTCCC | -0.00382
ACATAACA | 0.0352
AATCGTGT | 0.0868
AGTCACGA | 0.411
AGTCTGCC | 0.0302
CTGATTTC | -0.00794

Sequence | PBM E-score
ACACAGAC | 0.25
GACCCGCC | 0.322
AATTTAGT | 0.256
AGTGTTGG | 0.107
ATGGTTCC | 0.318
AGGATGAA | -0.0977
CGTGATCC | -0.0765
GAAGAATC | -0.1
AAAGGCGT | -0.19
ACCTCGCA | -0.0858
CTCACTCA | 0.0981
CTAATCAC | 0.27
ACGGTAAT | -0.0641
CAAGAGTA | 0.167
ATAGGGTC | 0.197
AGACTACA | 0.17
AGATTCCA | 0.00955
GCGCGAAC | 0.0578
AGGTCACC | -0.16
GGGCCAAC | -0.157
TATCAACA | 0.172
CACACACA | 0.276
CGTCAGTA | 0.02

Sequence | PBM E-score
CAGACGGC | -0.0191
AGTAGTAA | 0.0586
GCACAGCA | 0.128
CTAATATA | -0.0362
AACTATAC | 0.114
AGAAATCT | -0.217
ATCATTAC | 0.274
AATGTCTC | 0.137
CCGCCCCC | -0.17
ACACTATC | 0.151
ATGCATAG | 0.013
CAGTCACA | 0.348
AAAAGAGG | -0.134
GTCTGTGA | 0.235
ACACATAA | 0.119
ATGCTGTG | 0.116
GAGTCAAC | 0.403
GATATGCA | -0.0288
ACCCACCT | 0.0548
CGTGACGA | 0.00499
AGAGTCCT | -0.17
AGGGTTGC | -0.068
ATATTATC | 0.0882

Sequence | PBM E-score
AAAGATTT | -0.134
CCTTAGAC | -0.16
GGAATCAA | 0.154
CAAGCAAG | -0.0582
AACAGCCG | -0.0956
CGTTGCGA | 0.0286
CAGTCACG | 0.365
GAATCACC | 0.392
CGTGAGTA | 0.21
ACTCGCGC | 0.273
ATCAATCA | 0.248
CAGGAATC | 0.313
CAGAACAG | 0.066
CATGTTGA | 0.278
ATACATAG | 0.108
AATCATCC | 0.405
ATTGACTC | 0.3
CCTGAGCC | 0.115
CTCCGGAC | 0.0766
AGTCGGAA | 0.293
AGGGGCGG | 0.348
AGTCAACA | 0.19
AACGCGTC | -0.137

Sequence | PBM E-score
CAGTCAAC | 0.216
TATGGGCA | 0.131
ACTTGCTC | -0.057
CTCGTGAA | 0.0314
AATCCTAC | -0.159
AAGTCAAC | -0.00442
CCGAATGA | 0.166
ACAAGAGT | 0.108
TAGTCGGA | 0.203
TACGAAGA | -0.0938
ATCCAGGG | -0.0888
CCCTACTC | -0.067
ACGCTTAC | -0.205
AGTCATCG | 0.44
CATGAGTC | 0.477
CATGATTA | 0.369
AAGATTCG | 0.0242
GATTGGCA | -0.056
AACTATGA | 0.22
CATGGCTC | 0.28
CCCGCCGG | 0.134
